From PubChem BioAssay (Tox21)
A number with no mark means an inactive call. Inconclusive results are not listed. Entries that show only a call come without a potency. Active and inactive are the calls of the source. Unless noted, calls come from the whole dose curve; as a rule, active = well fitted curve in the direction sought with a large enough effect in the repeat runs; inconclusive = weak or mixed curves; inactive = no such curve, though single readings can be large; an effect the other way counts as inactive or inconclusive.

What was measured:
[1] = molecular target: Thyrotropin-releasing hormone receptor (Homo sapiens) (UniProt P34981); assay: qHTS assay to identify small molecule agonists of the thyrotropin-releasing hormone receptor (TRHR) signaling pathway (AID 1346891; calls by dose curve;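 note: HEK293 cells expressing TRHR with calcium dye readout; series mostly up to about 58 µM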)
How it was run: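 Kinetic fluorescence (3 min, 1 s intervals) reported intracellular calcium after compound transfer onto TRHR-Hek293 cells pre-loaded with dye for 2 h at 37 °C.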

[2] = Human pregnane X receptor (PXR) small molecule agonists, qHTS cell viability counter screen (AID 1346977); note: nearly all actives have a fitted effect of over 50% in size; note: potency is the fitted concentration of half-maximal effect
How it was run: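 HepG2 cells stably carrying the PXR-Luc reporter are cultured with 5% charcoal-stripped FBS and treated with compounds for 24hr. CellTiter-Fluor is added at 23hr and fluorescence is read after 1hr.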

[3] = Caspase-3/7 induction in HepG2 cells by small molecules, qHTS assay (AID 1346978); note: nearly all actives have a fitted effect of over 15% in size; note: potency is the fitted concentration of half-maximal effect
How it was run: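 Caspase-3/7 induction was measured by Caspase-Glo 3/7 luminescence (30 min, room temperature) after a 17 hr compound exposure of wild-type HepG2 cells seeded at 2,000 per well and pre-incubated 5 hr.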

[4] = Caspase-3/7 induction in CHO-K1 cells by small molecules, qHTS cell viability counter screen (AID 1346979); note: nearly all actives have a fitted effect of over 35% in size; note: potency is the fitted concentration of half-maximal effect
How it was run: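 Seeding: 1,500 CHO-K1 cells/well. Rest: 5hr, 37C. Treatment: compounds in DMSO, 16hr. Read: CellTiter-Fluor, 1hr, fluorescence.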

[5] = Caspase-3/7 induction in CHO-K1 cells by small molecules, qHTS assay (AID 1346980); note: nearly all actives have a fitted effect of over 15% in size
How it was run: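 Luminescent Caspase-Glo 3/7 read (30min, room temperature) quantified apoptosis induction. Cells were wild-type CHO-K1, treated with compound for 17hr at 37 C and 5% CO2.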

[6] = Caspase-3/7 induction in HepG2 cells by small molecules, qHTS cell viability counter screen (AID 1346981); note: nearly all actives have a fitted effect of over 30% in size; note: potency is the fitted concentration of half-maximal effect
How it was run: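 Wild-type HepG2 cells, 2,000/well, settled 5 hr at 37 C, 5% CO2 before compound addition. Viability read by CellTiter-Fluor fluorescence, reagent added after 16 hr compound exposure, then 1 hr at 37C, in the same wells as the caspase read.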

[7] = molecular target: Nuclear receptor subfamily 1 group I member 2 (Homo sapiens) (UniProt O75469); assay: Human pregnane X receptor (PXR) small molecule agonists, qHTS assay (AID 1346982); note: nearly all actives have a fitted effect of over 35% in size; note: potency is the fitted concentration of half-maximal effect
How it was run: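 PXR-Luc HepG2 reporter cells (CYP3A4-driven luciferase) in 5% charcoal-stripped FBS medium, plated 5 h before compound addition, then treated 24 h at 37C. Luciferase read by ONE-Glo luminescence after 30 min at room temperature.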

[8] = molecular target: Nuclear receptor subfamily 1 group I member 2 (Homo sapiens) (UniProt O75469); assay: CYP3A4 induction through human pregnane X receptor (PXR) by small molecules, qHTS assay (AID 1346984); note: nearly all actives have a fitted effect of over 40% in size
How it was run: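 DPX-2 HepG2 cells carrying a PXR response element and CYP3A4-promoter luciferase construct, treated with compounds 24 hr at 37C. Then P450-Glo CYP3A4 Luciferin-IPA substrate (3uM final) for 3 hr at 37C, One-Glo added, luminescence read.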

[9] = molecular target: Nuclear receptor subfamily 1 group I member 2 (Homo sapiens) (UniProt O75469); assay: Human pregnane X receptor (PXR) activation by small molecules, qHTS assay (AID 1346985); note: nearly all actives have a fitted effect of over 40% in size
How it was run: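 DPX-2 cells (HepG2 co-transfected with a PXR response element and a CYP3A4-promoter luciferase construct) were seeded at 2,000 per well, rested 5 hr at 37C, then exposed to DMSO-dissolved compounds for 24 hr. Activation was read as luciferase luminescence.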

[10] = molecular target: Cytochrome P450 2D6 (Homo sapiens) (UniProt P10635); assay: Cytochrome P450 Family 2 Subfamily D Member 6 (CYP2D6) small molecule antagonists: luciferase reporter qHTS assay (AID 1671196); note: nearly all actives have a fitted effect of over 50% in size; note: potency is the fitted concentration of half-maximal effect
How it was run: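 Cell-free P450-Glo system: CYP2D6 with proluciferin substrate was pre-incubated with compound for 10 min, then reacted with NADPH regeneration for 1 h at room temperature. Luciferin product was detected after 20 min, and data were reported as relative luminescence units.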

[11] = molecular target: Cytochrome P450 2C19 (Homo sapiens) (UniProt P33261); assay: Cytochrome P450 Family 2 Subfamily C Member 19 (CYP2C19) small molecule antagonists: luciferase reporter qHTS assay (AID 1671197); note: nearly all actives have a fitted effect of over 65% in size; note: potency is the fitted concentration of half-maximal effect
How it was run: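 Quantitative high-throughput screen of the Tox21 library using CYP2C19 with proluciferin substrate. Reaction: NADPH regeneration, 37C, 1 h, after 10 min compound preincubation at room temperature. Readout: luminescence.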

[12] = molecular target: Cytochrome P450 2C9 (Homo sapiens) (UniProt P11712); assay: Cytochrome P450 Family 2 Subfamily C Member 9 (CYP2C9) small molecule antagonists: luciferase reporter qHTS assay (AID 1671198); note: nearly all actives have a fitted effect of over 50% in size; note: potency is the fitted concentration of half-maximal effect
How it was run: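 Enzyme-substrate mix preincubated with compound 10 min at room temperature; reaction started with NADPH regeneration solution, 1 h 37C. Luminescent luciferin product read after 20 min detection reagent.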

[13] = molecular target: Cytochrome P450 1A2 (Homo sapiens) (UniProt P05177); assay: Cytochrome P450 Family 1 Subfamily A Member 2 (CYP1A2) small molecule antagonists: luciferase reporter qHTS assay (AID 1671199); note: nearly all actives have a fitted effect of over 50% in size; note: potency is the fitted concentration of half-maximal effect
How it was run: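 P450-Glo CYP1A2 enzyme–proluciferin substrate mix with compound 10 min at room temperature, then NADPH regeneration 1 h at room temperature. Luciferin detection reagent added, luminescence read after 20 min; furafylline positive control.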

[14] = molecular target: Voltage-gated inwardly rectifying potassium channel KCNH2 (Homo sapiens) (UniProt Q12809); assay: Human Ether-a-go-go-Related Gene (hERG) channel small molecule antagonists: fluorescence cell-based qHTS assay (AID 1671200)
How it was run: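 First, 1000 cells per well are seeded and cultured overnight at 37 C. Next, FluxOR II dye is loaded for 1 h at room temperature, protected from light. After 10 more minutes, stimulus is added and fluorescence is read.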

[15] = molecular target: Nuclear receptor subfamily 1 group I member 2 (Rattus norvegicus) (UniProt Q9R1A7); assay: Rat pregnane X receptor (rPXR) activation by small molecules, qHTS assay (AID 1346983); details: rPXR luciferase reporter cells, One-Glo luminescence, 24 h; max activation: stronger effect = higher value; note: nearly all actives have a fitted effect of over 20% in size
How it was run: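 Luminescent readout (One-Glo luciferase, 30 min room temperature) followed 24 hr compound treatment at 37 C of rPXR cells plated 2,000 per well and preincubated 5hr; qHTS format with compounds delivered in DMSO.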

[16] = molecular target: Cytochrome P450 3A4 (Homo sapiens) (UniProt P08684); assay: Cytochrome P450 Family 3 Subfamily A Member 4 (CYP3A4) small molecule antagonists: luciferase reporter qHTS assay (AID 1671201)
How it was run: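 Enzyme and proluciferin substrate are mixed with test chemicals for 10 min, then NADPH regeneration system drives turnover for 1 h at room temperature. A detection reagent halts the reaction; luminescence after 20 min gives relative activity.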

Chain of Cytochrome P450 3A4 (Homo sapiens) (P08684 whole entry, looked up): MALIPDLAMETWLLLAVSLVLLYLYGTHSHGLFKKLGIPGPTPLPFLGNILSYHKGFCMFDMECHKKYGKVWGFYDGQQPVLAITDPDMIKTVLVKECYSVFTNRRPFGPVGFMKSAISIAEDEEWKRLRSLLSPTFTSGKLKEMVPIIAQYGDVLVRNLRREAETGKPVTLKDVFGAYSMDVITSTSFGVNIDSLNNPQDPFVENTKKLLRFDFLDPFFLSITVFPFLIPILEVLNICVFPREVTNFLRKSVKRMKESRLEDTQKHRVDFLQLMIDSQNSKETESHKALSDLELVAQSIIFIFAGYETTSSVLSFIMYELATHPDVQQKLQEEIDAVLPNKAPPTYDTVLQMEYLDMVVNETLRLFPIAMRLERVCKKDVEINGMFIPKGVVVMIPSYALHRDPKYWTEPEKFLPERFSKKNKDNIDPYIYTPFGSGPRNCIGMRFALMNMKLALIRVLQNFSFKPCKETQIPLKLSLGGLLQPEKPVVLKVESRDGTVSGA
Chain of Nuclear receptor subfamily 1 group I member 2 (Homo sapiens) (O75469 whole entry, looked up): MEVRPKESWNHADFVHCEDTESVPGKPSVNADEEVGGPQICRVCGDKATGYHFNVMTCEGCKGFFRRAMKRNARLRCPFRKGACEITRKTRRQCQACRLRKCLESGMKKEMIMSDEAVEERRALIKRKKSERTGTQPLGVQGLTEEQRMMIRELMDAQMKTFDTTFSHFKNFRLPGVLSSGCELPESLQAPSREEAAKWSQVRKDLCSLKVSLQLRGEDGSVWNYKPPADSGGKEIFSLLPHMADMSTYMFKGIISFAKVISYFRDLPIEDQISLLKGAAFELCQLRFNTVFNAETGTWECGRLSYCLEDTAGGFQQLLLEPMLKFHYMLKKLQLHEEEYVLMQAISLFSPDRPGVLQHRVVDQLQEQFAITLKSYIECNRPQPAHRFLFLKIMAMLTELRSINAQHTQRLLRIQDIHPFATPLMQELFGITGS
Chain of Voltage-gated inwardly rectifying potassium channel KCNH2 (Homo sapiens) (Q12809 whole entry, looked up): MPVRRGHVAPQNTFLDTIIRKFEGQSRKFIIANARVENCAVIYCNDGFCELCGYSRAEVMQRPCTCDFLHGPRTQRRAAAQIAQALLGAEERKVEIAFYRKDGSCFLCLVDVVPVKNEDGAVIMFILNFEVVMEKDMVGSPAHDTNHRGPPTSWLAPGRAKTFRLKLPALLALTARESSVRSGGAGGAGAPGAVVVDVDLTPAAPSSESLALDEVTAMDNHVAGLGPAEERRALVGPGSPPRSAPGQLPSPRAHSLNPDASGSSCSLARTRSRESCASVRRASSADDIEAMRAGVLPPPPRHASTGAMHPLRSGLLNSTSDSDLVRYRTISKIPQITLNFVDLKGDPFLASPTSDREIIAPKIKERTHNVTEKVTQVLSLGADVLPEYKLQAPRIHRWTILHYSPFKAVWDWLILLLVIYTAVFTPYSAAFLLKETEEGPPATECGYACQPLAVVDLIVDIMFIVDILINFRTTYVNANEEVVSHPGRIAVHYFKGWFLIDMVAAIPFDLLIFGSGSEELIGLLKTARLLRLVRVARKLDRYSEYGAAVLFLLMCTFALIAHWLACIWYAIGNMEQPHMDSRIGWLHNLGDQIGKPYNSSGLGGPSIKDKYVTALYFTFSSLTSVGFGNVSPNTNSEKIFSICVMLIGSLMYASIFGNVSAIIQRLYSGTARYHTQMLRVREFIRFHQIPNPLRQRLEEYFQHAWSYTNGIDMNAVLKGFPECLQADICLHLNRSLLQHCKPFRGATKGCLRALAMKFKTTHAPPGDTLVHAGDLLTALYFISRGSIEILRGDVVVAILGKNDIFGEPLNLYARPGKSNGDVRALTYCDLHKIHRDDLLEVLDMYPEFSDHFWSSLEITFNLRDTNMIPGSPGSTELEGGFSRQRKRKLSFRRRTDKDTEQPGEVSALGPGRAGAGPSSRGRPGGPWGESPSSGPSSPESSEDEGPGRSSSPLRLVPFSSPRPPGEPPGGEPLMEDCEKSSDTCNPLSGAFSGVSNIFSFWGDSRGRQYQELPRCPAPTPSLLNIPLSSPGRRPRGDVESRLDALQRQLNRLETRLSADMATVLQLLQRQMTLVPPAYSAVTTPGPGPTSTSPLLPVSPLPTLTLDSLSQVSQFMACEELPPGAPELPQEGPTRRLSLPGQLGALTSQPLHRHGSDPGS
Chain of Cytochrome P450 1A2 (Homo sapiens) (P05177 whole entry, looked up): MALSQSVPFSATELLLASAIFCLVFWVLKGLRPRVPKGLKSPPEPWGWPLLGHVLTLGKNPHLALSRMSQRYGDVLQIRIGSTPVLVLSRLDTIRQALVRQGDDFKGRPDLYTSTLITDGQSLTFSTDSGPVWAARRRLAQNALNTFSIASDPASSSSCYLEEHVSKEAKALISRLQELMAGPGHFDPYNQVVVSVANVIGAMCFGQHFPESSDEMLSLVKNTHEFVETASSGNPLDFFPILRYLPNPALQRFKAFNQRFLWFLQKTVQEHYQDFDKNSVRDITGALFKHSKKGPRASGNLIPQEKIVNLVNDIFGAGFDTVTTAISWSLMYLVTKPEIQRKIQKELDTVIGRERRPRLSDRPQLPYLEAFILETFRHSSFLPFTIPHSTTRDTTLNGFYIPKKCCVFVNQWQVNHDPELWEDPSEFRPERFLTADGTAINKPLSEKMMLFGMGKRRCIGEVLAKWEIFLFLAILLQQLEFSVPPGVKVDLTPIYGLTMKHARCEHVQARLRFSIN
Chain of Cytochrome P450 2C19 (Homo sapiens) (P33261 whole entry, looked up): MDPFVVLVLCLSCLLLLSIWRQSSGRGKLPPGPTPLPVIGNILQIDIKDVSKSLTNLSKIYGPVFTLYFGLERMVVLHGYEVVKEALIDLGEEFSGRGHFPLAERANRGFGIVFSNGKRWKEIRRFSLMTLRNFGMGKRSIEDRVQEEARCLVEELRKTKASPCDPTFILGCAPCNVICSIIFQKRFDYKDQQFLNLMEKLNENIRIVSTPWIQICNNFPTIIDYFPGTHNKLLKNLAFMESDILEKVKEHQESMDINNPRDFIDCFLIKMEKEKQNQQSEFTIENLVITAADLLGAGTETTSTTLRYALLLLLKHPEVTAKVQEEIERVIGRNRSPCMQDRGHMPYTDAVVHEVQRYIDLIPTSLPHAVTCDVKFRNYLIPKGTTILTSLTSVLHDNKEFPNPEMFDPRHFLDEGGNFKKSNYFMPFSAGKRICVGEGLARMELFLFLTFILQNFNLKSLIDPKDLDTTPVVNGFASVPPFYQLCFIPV
Chain of Cytochrome P450 2C9 (Homo sapiens) (P11712 whole entry, looked up): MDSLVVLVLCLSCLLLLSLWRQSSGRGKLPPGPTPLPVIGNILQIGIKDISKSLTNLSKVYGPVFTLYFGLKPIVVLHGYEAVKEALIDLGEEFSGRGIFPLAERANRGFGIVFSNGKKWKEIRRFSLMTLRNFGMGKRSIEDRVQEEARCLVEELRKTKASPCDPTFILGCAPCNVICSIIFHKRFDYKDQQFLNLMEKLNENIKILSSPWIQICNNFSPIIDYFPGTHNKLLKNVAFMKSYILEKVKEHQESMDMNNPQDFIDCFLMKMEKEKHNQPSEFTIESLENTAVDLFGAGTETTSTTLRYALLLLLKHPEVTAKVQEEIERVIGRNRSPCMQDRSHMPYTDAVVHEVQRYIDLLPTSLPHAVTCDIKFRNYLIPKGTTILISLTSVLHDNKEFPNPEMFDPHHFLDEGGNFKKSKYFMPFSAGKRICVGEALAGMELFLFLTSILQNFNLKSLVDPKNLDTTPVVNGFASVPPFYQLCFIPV
Chain of Thyrotropin-releasing hormone receptor (Homo sapiens) (P34981 whole entry, looked up): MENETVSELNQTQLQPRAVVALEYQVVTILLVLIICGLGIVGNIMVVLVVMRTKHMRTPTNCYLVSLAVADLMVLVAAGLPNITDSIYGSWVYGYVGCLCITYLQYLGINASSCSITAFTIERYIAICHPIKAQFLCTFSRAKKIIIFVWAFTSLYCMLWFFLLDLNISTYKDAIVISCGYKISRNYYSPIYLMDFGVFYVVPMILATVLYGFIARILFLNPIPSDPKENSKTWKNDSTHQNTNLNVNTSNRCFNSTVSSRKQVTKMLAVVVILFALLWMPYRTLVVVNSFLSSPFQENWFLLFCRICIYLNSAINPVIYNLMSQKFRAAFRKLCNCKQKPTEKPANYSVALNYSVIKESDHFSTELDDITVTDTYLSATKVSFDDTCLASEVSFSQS
Chain of Nuclear receptor subfamily 1 group I member 2 (Rattus norvegicus) (Q9R1A7 whole entry, looked up): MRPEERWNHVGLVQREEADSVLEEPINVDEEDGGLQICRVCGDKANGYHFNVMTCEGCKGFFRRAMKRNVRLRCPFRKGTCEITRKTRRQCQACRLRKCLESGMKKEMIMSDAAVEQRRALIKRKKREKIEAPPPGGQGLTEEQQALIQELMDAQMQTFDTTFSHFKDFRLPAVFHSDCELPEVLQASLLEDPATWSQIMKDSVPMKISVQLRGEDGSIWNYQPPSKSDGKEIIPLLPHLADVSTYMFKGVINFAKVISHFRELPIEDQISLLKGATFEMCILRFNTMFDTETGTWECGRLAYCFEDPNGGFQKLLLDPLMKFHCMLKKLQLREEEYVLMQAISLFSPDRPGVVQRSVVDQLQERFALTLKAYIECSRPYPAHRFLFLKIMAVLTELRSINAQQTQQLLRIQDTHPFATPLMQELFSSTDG
Chain of Cytochrome P450 2D6 (Homo sapiens) (P10635 whole entry, looked up): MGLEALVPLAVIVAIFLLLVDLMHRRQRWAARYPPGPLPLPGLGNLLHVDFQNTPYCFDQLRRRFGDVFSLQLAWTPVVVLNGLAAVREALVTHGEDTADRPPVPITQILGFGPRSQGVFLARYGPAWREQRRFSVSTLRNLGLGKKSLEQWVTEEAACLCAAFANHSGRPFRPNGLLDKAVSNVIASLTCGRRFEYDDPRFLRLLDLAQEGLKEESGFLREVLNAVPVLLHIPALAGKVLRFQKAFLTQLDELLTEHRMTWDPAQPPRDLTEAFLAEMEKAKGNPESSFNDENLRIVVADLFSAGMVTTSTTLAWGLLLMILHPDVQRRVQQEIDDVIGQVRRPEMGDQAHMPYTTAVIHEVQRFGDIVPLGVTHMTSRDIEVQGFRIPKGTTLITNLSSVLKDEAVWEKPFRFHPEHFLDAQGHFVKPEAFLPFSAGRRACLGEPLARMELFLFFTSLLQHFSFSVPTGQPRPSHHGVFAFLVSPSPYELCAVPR

| SMILES | Potency [1] | Potency [2] | Potency [3] | Potency [4] | Potency [5] | Potency [6] | Potency [7] | Potency [8] | Potency [9] | Potency [10] | Potency [11] | Potency [12] | Potency [13] | Potency [14] | max activation [15] [%] | Potency [16] |
| --- | --- | --- | --- | --- | --- | --- | --- | --- | --- | --- | --- | --- | --- | --- | --- | --- |
| O=C(O)c1cccc(-c2noc(-c3ccccc3F)n2)c1 | inactive | inactive | inactive | inactive | inactive | inactive | 0.006 µM (active) | inactive | inactive | 3.47 µM (active) | 0.776 µM (active) | 2.45 µM (active) | 4.56 µM (active) | inactive |  |  |
| CC(=O)Nc1cc(S(=O)(=O)O)cc2cc(S(=O)(=O)O)c(N=Nc3ccccc3)c(O)c12 | inactive | 21.7 µM (active) | inactive | 27.3 µM (active) | inactive | 24.3 µM (active) | inactive |  |  | 35.6 µM (active) | 39.9 µM (active) | 35.6 µM (active) | 31.7 µM (active) | inactive |  |  |
| CCCCCCCCCCCCCCN(CCO)CCO | inactive | 61.1 µM (active) | 30.6 µM (active) | 27.3 µM (active) | inactive | 68.6 µM (active) | 12.2 µM (active) |  |  | 7.96 µM (active) | 79.6 µM (active) | 31.7 µM (active) | 17.8 µM (active) |  |  |  |
| COc1ncnc(NS(=O)(=O)c2ccc(N)cc2)c1OC | inactive | inactive | inactive | inactive | inactive | inactive | inactive | inactive | inactive | inactive | inactive | inactive | inactive | inactive | -3.86 | inactive |
| O=C(/C=C/c1ccc(O)c(O)c1)O[C@@H]1C[C@@](OC(=O)/C=C/c2ccc(O)c(O)c2)(C(=O)O)C[C@@H](O)[C@@H]1O | inactive | inactive | inactive | inactive | inactive | inactive | inactive | inactive | inactive | inactive | 12.3 µM (active) |  | 27.5 µM (active) | inactive | -5.53 | inactive |
| O=C(O)c1ccc(OCCCOc2ccc(C(=O)O)cc2)cc1 | inactive | inactive | inactive | inactive | inactive | inactive | inactive | inactive | inactive | 8.71 µM (active) | inactive |  | inactive | inactive | -2.11 | inactive |
| CCC1(CO)COCOC1 | inactive | inactive | inactive | inactive | inactive | inactive | inactive |  |  | inactive |  | inactive |  | inactive |  |  |
| CCCCCCCC/C=C\CCCCCCCCO | inactive | inactive | inactive | inactive | inactive | inactive | 30.6 µM (active) |  |  | inactive | inactive |  | 28.2 µM (active) | inactive |  | inactive |
